In all, about 420,000 compounds went through this assay and about 64,000 (15%) were called active. About 27% were inconclusive and are not listed. Only a sample is shown. A number with no mark means an inactive call. The call rests on the fitted dose curve; in most records, active means well fitted inhibition curve with a large enough effect; inconclusive means small, poorly fitted or top-dose-only effect; inactive means flat fitted curve, though single readings scatter.

The text below walks through data of PubChem BioAssay AID686978 (National Center for Advancing Translational Sciences (NCATS), 2013).
On the % scale 0 is the no-effect control and ±100 the full control effect; potency means the concentration at half of the fitted maximal effect.

The assay is described as follows: qHTS for Inhibitors of human tyrosyl-DNA phosphodiesterase 1 (TDP1): qHTS in cells in absence of CPT. Further: nearly all actives have a fitted effect of over 55% in size. Conditions: DT40 Tdp1-/- hTDP1 cells, no CPT, ATP luminescence, 48 h; activity change, negative = growth inhibition: at 46.2 µM (top of the series). The procedure, abridged: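 Growth kinetics read by CellTiter-Glo luminescence after ≥48 hr at 37 °C. Cells: DT40 Tdp1-/- stably carrying human TDP1, 400 per well, compound exposure in the absence of CPT (DMSO vehicle).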
In general terms: qHTS replaces the single test concentration by a dilution series.
Regarding `Cc1noc(C)c1COC(=O)COc1ccc(-c2ccccc2)cc1`, the “activity change, negative = growth inhibition” value was 8.63%.
Same read-out and setting: the same measure for `Cc1ccccc1N(C(=O)CNC(=O)c1cccs1)C(C(=O)NC1CCCC1)c1ccncc1` (stereo unspecified): -4.76%.
As to `Cc1cc2cc(CN(Cc3cccs3)Cc3nnnn3CC3CCCO3)c(=O)[nH]c2cc1C` (stereo unspecified), the Potency is 20.6 µM (active).
In the case of `COC(=O)c1ccc2nc(-c3ccc(Cl)cc3)c(Cc3cccc(F)c3)n2c1`, the Potency is 23.1 µM (active).
For `Cc1cc(C(=O)N/N=C\C(Br)=C\c2ccccc2)c(C)o1`, the Potency was 16.4 µM (active).
Turning to `Cc1ccc(Cc2c(-c3ccco3)nc3ccc(Cl)cn23)cc1`, the Potency was 11.6 µM (active).
As to `Cc1ccc(NC2=C(c3ccc(C(F)(F)F)cc3)C(=O)c3ccccc32)cc1F`, the Potency is 8.2 µM (active).
For `CCS(=O)(=O)C1=NSC2=NC(=O)/C(=C\c3ccc(OS(=O)(=O)c4ccccc4)cc3)C(=N)N21`, the “activity change, negative = growth inhibition” value is -23.1%.
The same measure, in the same setting: the same measure for `CC1(C)CC(N(Cc2ccccc2)C(=O)Cc2ccccc2)CCO1` (stereo unspecified): -15.1%; for `CCNC(=O)CN(c1ccc(C)cc1)S(=O)(=O)c1ccc(SC)cc1`: -23.1%.
`CCN(CC)c1ccc2oc(=O)c(C)nc2c1`: the Potency was 5.8 µM (active).
With `CCCCn1c(N)c(N(CCOC)C(=O)c2cccc(OCc3ccccc3)c2)c(=O)[nH]c1=O`, the “activity change, negative = growth inhibition” value is 1.24%.
Take `CC(C)C(=O)NC(=S)Nc1ccccc1F`: the “activity change, negative = growth inhibition” value is -0.205%.
The same measure, in the same setting: the same measure for `CCOP1(=O)C=C(C(C)(C)C)OC1c1ccc(F)cc1` (stereo unspecified): -5.51%.
Regarding `COc1ccc(OC)c(-c2noc(N3CCN(c4cc(Cl)ccc4C)CC3)n2)c1`, the Potency is 25.9 µM (active).
Consider `CC1(C)CN(c2ccc(-c3ccnc4ncnn34)cc2)C1=O`, for which the “activity change, negative = growth inhibition” value is -20.8%.
On the same count and under the same terms, the same measure for `COc1ccc(S(=O)(=O)N2CCC(C(=O)NCc3ccco3)CC2)cc1C`: -21.2%.
Still for that read-out and setting: in the case of `CS(=O)(=O)N(C(=O)NC(=O)NC1CCS(=O)(=O)C1)C1CCCCC1` (stereo unspecified) it was -1.68%; in that of `Cc1cccc(NC(=O)c2cc(N3C(=O)CCC3=O)ccc2Cl)n1`, -0.716%.
Same read-out and setting: in the case of `COc1ccc(-c2cc(C(=O)Nc3sc4c(c3C(N)=O)CCCC4)no2)cc1` it was -1.26%; in that of `Nn1c(SCC(=O)Nc2ccc3c(c2)CCC3)nnc1C1CC1`, -9.41%.
Consider `Cc1cc(C(F)(F)F)nc(SCC(=O)Nc2nccs2)n1`, for which the “activity change, negative = growth inhibition” value was 8.5%.
Same read-out and setting: the same measure for `C/C(=N/NC(=O)CSc1ccccn1)c1ccc([N+](=O)[O-])cc1`: 2.71%; for `COc1ccc2nc(SCC(=O)Nc3c(C)cc(C)cc3C)[nH]c2c1`: -13.8%; for `CCOC(=O)N1CCN(CC(=O)Nc2ccc(F)cc2)CC1`: 1.47%.
The same measure, in the same setting: the same measure for `O=C(NCCCc1ccccc1)C1CCC(CNc2c(N3CCCCC3)c(=O)c2=O)CC1` (stereo unspecified): -14.4%; for `COc1ccc(OC)c(NC(=O)CSc2nc(N)c(-c3ccccc3)c(=O)[nH]2)c1`: 2.08%.
Same read-out and setting: the same measure for `COc1ccccc1C(=O)N[C@@H]1c2ccccc2C2(CCN(C(=O)c3csnn3)CC2)[C@H]1OC`: -9.12%; for `CCCCc1nn2c(=O)cc(COC(=O)c3ccccc3NC(=O)C(C)(C)C)nc2s1`: 3.41%; for `O=C(Nc1cccc2c1N(C(=O)c1ccco1)CCC2)c1ccco1`: 1.69%.
For `CCOC(=O)c1ccc(N2C(=O)CC(Sc3nc(O)c(CC)c(=O)[nH]3)C2=O)cc1` (stereo unspecified), the “activity change, negative = growth inhibition” value was 3.43%.
Same read-out and setting: in the case of `CCc1ccc(C(=O)NN=C2CCCCCC2)s1` it was 5.13%.
Take `COc1ccc(-c2ccc(=O)n(CC(=O)Nc3ccc(Br)cc3F)n2)cc1`: the “activity change, negative = growth inhibition” value is -9.62%.
Same read-out and setting: the same measure for `CC(=O)N1CCN(C(=O)C2(NC(=O)Nc3ccc(C)cc3)CCCCC2)CC1`: 26.9%; for `CC(Oc1ccc(Cl)cc1Cl)C(=O)/C=C/N(C)C` (stereo unspecified): -5.7%.
Regarding `CCCc1c(C(=O)N/N=C(\C)CCc2ccc(OC)cc2)nnn1-c1nonc1N`, the “activity change, negative = growth inhibition” value is 15.5%.
Still for that read-out and setting: the same measure for `CSc1ncccc1C(=O)N1CCCC(CCC(=O)NCc2ccccc2F)C1` (stereo unspecified): 1.92%.
As for `O=[N+]([O-])c1ccc2nc(-c3ccccn3)[nH]c2c1`, the Potency was 1.16 µM (active).
Still for that read-out and setting: the same measure for `Cc1cccc(NC(=O)N(Cc2cc3cc(C)cc(C)c3[nH]c2=O)CC2COCCO2)c1` (stereo unspecified): 16.4 µM (active).
As to `COc1ccccc1NC(=O)CN1CCN(S(=O)(=O)c2ccc(Br)cc2)CC1`, the “activity change, negative = growth inhibition” value is -0.0441%.
For `COc1cc(NS(=O)(=O)c2ccc(NC(C)=O)cc2)cc(OC)c1`, the Potency is 8.2 µM (active).
On to `CCn1c(=S)sc2c(=O)n(CC(=O)Nc3ccc(OC)cc3)c(C)nc21`, for which the “activity change, negative = growth inhibition” value was 8.25%.
As to `CNc1nccc(-c2ccc(Cl)cc2)c1C#N`, the “activity change, negative = growth inhibition” value was -11.7%.
The same measure, in the same setting: in the case of `Cc1ccc(-c2c(C)n([O-])c3c([n+]2=O)CCC3)cc1` it was -1.61%; in that of `CC(C)CC(=O)N1CCN(Cc2cccc(Cl)c2)CC1`, -15.7%.
In the case of `Cc1ccccc1CSc1nnc(Cn2c(=O)sc3ccccc32)n1C`, the “activity change, negative = growth inhibition” value was -17.7%.
The same measure, in the same setting: the same measure for `COc1cc2[nH]c(=S)n(CCN3CCCCC3C)c(=O)c2cc1OC` (stereo unspecified): -19.2%.
As for `COCCN(CCOC)S(=O)(=O)c1ccc(C(=O)Nc2nc3c(s2)CCc2ccccc2-3)cc1`, the Potency is 13 µM (active).
Turning to `Cc1ccc(N2C(=O)CC(Nc3cccc4ccccc34)C2=O)cc1` (stereo unspecified), the “activity change, negative = growth inhibition” value was -2.47%.
On the same count and under the same terms, the same measure for `COc1ccc(S(=O)(=O)N2CCOCC2)cc1NC(=O)CSc1ncnc2ccccc12`: 22.5%; for `c1ccc(CSCCc2ccncc2)cc1`: -29.7%.
